Shown are actives, neighbours in structure and some others; about 12% of the full set was active somewhere.
G9a block: qHTS Assay for Inhibitors of Histone Lysine Methyltransferase G9a. Histone-lysine N-methyltransferase EHMT2 (Homo sapiens), Q96KQ7. G9a H3K9 monomethylation, AlphaScreen, 2 h. Potency, µM (highest dose often 102 µM), usual class: inhibitors. 350,000 compounds, 8.8% hits; further: nearly all actives have a fitted effect of over 75% in size
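Methyltransferase reactions run at room temperature for 2 h (20 nM enzyme, 500 nM biotin-H3K9 peptide, 20 uM SAM) after a 15 min compound preincubation; product detected by AlphaScreen beads and anti-H3K9me1 antibody.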
Sfp inh: qHTS Assay for Inhibitors of Bacillus subtilis Sfp phosphopantetheinyl transferase (PPTase); 4'-phosphopantetheinyl transferase ffp (Bacillus subtilis), Q9F4F7; Biochemical Sfp PPTase activity, qHTS; Potency, µM, usual class: inhibitors; 310,000 compounds, 3.5% hits;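 further: the enzyme is Sfp with the accession as filed and its product quenches rhodamine fluorescence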
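With Hepes-Na pH 7.6 buffer containing 10 mM MgCl2, Sfp (15 nM) modified BHQ-2-YbbR (12.5 uM) using rhodamine-CoA (5 uM). Two reads 30 minutes apart at 525/598 nm yielded each well's rate.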
BAZ2B inh: qHTS Assay for Inhibitors of BAZ2B | Bromodomain adjacent to zinc finger domain protein 2B (Homo sapiens), Q9UIF8 | AlphaScreen BAZ2B-H3K14Ac peptide displacement | Potency, µM (doses to about 114 µM), usual class: inhibitors | 360,000 compounds, 4.4% hits | AID 504333, 2011; further: nearly all actives have a fitted effect of over 60% in size
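Multi-concentration screen (max 110 uM) measuring displacement of acetylated histone H3 peptide from BAZ2B by AlphaScreen, using 50 nM protein, 50 nM peptide and 10 ug/mL streptavidin donor plus Ni-chelate acceptor beads.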
JMJD2A Tudor: qHTS Assay for Inhibitors of JMJD2A-Tudor Domain; Lysine-specific demethylase 4A (Homo sapiens), O75164; AlphaScreen JMJD2A-Tudor / H3K4me3 peptide binding; Potency, µM (highest dose often 114 µM), usual class: inhibitors; 390,000 compounds, 4.4% hits; AID 504339, 2011; further: nearly all actives have a fitted effect of over 50% in size
L3MBTL1 block: qHTS Assay for the Inhibitors of L3MBTL1; Lethal(3)malignant brain tumor-like protein 1 (Homo sapiens), Q9Y468; 230,000 compounds, 0.66% hits; AlphaScreen L3MBTL1–H3K9me1 peptide binding; Potency, µM (highest dose often 57.1 µM), hits mostly inhibitors; further: nearly all actives have a fitted effect of over 60% in size
Target sequence (Q9Y468 whole entry, looked up): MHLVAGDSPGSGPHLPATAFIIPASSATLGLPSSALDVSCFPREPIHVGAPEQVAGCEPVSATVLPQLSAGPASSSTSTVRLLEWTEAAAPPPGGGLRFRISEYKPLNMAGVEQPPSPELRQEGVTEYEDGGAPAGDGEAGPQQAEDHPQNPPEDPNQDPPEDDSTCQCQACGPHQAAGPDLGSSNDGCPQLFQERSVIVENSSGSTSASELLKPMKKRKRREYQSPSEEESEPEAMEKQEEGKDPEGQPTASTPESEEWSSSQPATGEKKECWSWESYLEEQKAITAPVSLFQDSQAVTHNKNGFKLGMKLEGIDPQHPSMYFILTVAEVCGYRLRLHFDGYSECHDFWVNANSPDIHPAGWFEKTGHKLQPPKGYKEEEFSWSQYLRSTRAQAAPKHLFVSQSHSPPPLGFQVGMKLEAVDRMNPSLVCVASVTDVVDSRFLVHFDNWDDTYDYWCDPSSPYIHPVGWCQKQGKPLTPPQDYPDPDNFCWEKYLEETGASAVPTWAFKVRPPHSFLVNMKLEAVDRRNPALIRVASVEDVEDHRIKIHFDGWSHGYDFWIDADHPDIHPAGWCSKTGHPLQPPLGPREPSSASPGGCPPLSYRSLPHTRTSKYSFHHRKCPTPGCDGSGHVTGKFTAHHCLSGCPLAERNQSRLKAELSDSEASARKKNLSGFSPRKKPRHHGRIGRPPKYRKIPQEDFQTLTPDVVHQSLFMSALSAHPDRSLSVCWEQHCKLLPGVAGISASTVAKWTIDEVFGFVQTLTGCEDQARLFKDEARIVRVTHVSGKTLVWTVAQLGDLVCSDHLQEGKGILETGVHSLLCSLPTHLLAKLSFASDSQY
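Read-out is AlphaScreen signal from streptavidin donor and nickel chelate acceptor beads (10 ug/mL final each) bridging L3MBTL1 (50 nM) and biotinylated K9-monomethylated H3(1-15) peptide (75 nM), after 30 min compound exposure at room temperature.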
HP1b chromo inh: HTS for Inhibitors of HP1-beta Chromodomain Interactions with Methylated Histone Tails; Chromobox protein homolog 1 (Homo sapiens), P83916; AlphaScreen HP1-beta / biotin-H3K9me3 peptide binding; Potency, µM (highest dose often 114 µM), actives largely listed as inhibitors; 390,000 compounds, 0.56% hits; AID 540317, 2011; further: nearly all actives have a fitted effect of over 70% in size
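HP1-beta protein (50 nM final) preincubated 30 min at room temperature with biotinylated H3(1-18)K9me3 peptide (50 nM) in PBS pH 7.4, 0.01% Tween-20, then compound added for 30 min. AlphaScreen streptavidin donor/nickel chelate acceptor beads (10 ug/mL final), 30 min dark, luminescence read.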
A number is an active result; n = inactive; u = inconclusive; x = no result given; [ ] = dose if it differs, or a comment. The call rests on the fitted dose curve; in most records, active means well fitted curve in the direction sought with a large enough effect; inconclusive means small, poorly fitted or top-dose-only effect, or another doubt; inactive means no such curve, though single readings can be large; an effect the other way counts as inactive or inconclusive.

SMILES	G9a block	Sfp inh	BAZ2B inh	JMJD2A Tudor	L3MBTL1 block	HP1b chromo inh
O=C(O)CCn1cnc2onc(-c3ccccc3Cl)c2c1=O	u	x	50µM	50µM	x	u
CC(C)OCCCNc1nc(-c2ccccc2)nc2ccccc12	n	n	n	n	x	n
CCSC1=C(C#N)C(c2ccc(C)o2)CC(=O)N1 (stereo not given)	n[12.7 µM]	n	n	n	n	n
COc1ccccc1Nc1nn2c(=O)c3ccc(C(=O)NCCc4ccccc4)cc3nc2s1	u	x	u	n	x	n
COC(=O)C(C(=O)OC)C1c2ccccc2C=C(C)N1C(=O)OC (stereo not given)	x	n	x	x	x	x
CCOC(=O)c1ccc2c(c1)n(CCCS(=O)(=O)[O-])c(/C=C/c1ccc(Cl)cc1)[n+]2CC	x	n	n	n	n	n
CCCOc1ccc(OCCOCCN2CCc3ccccc3C2)cc1	10µM	u	50µM	3.5µM	x	u
O=C(O)CCCC(=O)Nc1ccccc1Oc1ccccc1	n	n	n	n	n	n
CCOC(=O)c1cc2sccc2n1CC(=O)N1CCCc2ccccc21	n[12.7 µM]	n	n	n	n	n
O=C1C=C(Nc2ccc(O)cc2)C(=O)c2ccccc21	x	n	28.2µM	u	n	n
Cc1cccc(N2CCN(C(=O)c3ccc(N4CCCC4=O)cc3)CC2C)c1 (stereo not given)	n[0.501 µM]	n	n	n	n	n
Cc1ccc(CNc2nc3ccc(C)cc3n3cnnc23)cc1	50.1µM	u	n	n	x	n
COc1cc(-c2ccc(Nc3ccccc3C(=O)O)c(OC)c2)ccc1Nc1ccccc1C(=O)O	0.79µM	50µM	5.6µM	u	x	35µM
CCCn1c(/N=C/c2c[nH]c3ccccc23)nc2ccccc21	n[12.7 µM]	n	u	63µM	n	n
COc1ccc(Cc2nc3ccccc3n2CC(=O)N/N=C/c2ccc(C)cc2O)cc1OC	u	n	56.2µM	u	n	n
O=C(O)[C@H](O)[C@@H](O)[C@H](O)[C@H](O)CO	n	n	x	x	x	x
COc1ncnc2c1NC1=C(S2)C(=NCCC(=O)O)CC(C)(C)C1	17.8µM	14.1µM	u	n	n	n
Cc1ccc(CO/N=C\Cc2snc(Sc3ncc(C(F)(F)F)cc3Cl)c2C#N)cc1	11µM	n	35µM	u	x	u
CCCCCC(CC)COC(=O)CC(C(=O)OCC(CC)CCCC)S(=O)(=O)O (stereo not given)	x	n	x	x	x	x
Cc1nc(-c2ccc(Cl)cc2)sc1CCNC(=O)C(=O)Nc1ccc2c(c1)OCCO2	n	x	n	n	x	n
O=C(Cn1nc(-c2ccco2)ccc1=O)Nc1ccc(Cl)c(Cl)c1	u	56.2µM	n	n	x	u
C/C(Cn1cnc([N+](=O)[O-])n1)=N\NC(=O)c1cccc(F)c1	n	n	n	u	n	n
C=CCn1c(SCc2csc(C)n2)nc2sc3c(c2c1=O)CCC(C)C3 (stereo not given)	n	u	n	n	n	n
COCCCNC(=O)C1CCN(c2cc(C)nc3c(-c4ccc(Cl)cc4)c(C)nn23)CC1	n	x	n	n	x	n
COc1ccc(S(=O)(=O)NNc2nc(C)cc(C)n2)cc1[N+](=O)[O-]	x	50µM	n	n	x	n
CCOCCCNCc1ccc(OCCC(C)C)c(OC)c1	u	u	56µM	u	x	n
CCCCCCCN1N=C(C)C(C(=O)c2ccccc2)C1=O (stereo not given)	u	n	u	50µM	x	n
Cc1ccc(C)c(NC(=O)CCCn2nc(C)c3sc4ccccc4c3c2=O)c1	n	x	n	n	x	n
COc1ccccc1OCc1nnc(-c2ccccc2)o1	n	x	n	n	x	n
C/C=C(\C)CN1CCN(c2ccc(C)cc2)CC1	10µM	n	25µM	7.1µM	x	n

Bioassay records as filed in PubChem.
